Assay in all cases: DAPPL (digital affinity profiling via proximity ligation, sequencing); 10 mM Tris-HCl pH 7.5, 50 mM NaCl, 1 mM DTT, 4% glycerol, room temperature, 30 min; GST-TFs on glutathione beads, 16-mer random dsDNA library, 0.1% formaldehyde crosslink after washing; high values mean tight binding
Holding throughout (settings): protein: recombinant; tags: N-terminal GST; dsDNA, one strand shown

One assay has as its target T1, ELK1 (Homo sapiens, UniProt P19419 1-428).
T1 sequence: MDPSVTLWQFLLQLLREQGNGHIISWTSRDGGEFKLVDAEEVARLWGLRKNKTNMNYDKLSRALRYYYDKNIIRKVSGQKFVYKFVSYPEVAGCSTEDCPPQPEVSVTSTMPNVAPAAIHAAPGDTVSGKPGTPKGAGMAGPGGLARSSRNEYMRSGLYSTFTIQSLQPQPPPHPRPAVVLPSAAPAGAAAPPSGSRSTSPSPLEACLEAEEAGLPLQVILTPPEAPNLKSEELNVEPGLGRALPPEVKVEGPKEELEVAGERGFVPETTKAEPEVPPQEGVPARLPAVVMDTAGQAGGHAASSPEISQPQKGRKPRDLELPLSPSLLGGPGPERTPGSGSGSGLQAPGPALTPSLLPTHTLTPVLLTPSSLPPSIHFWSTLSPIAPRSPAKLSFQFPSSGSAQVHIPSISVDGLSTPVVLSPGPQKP
Summed up:
(§1)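 Beads coated with glutathione captured GST-fused human transcription factors that had been expressed in yeast, and the factors were then given DNA barcodes and pooled with a tag-only sample. The pools were incubated with 200 nmole of a random double-stranded 16-mer DNA library in Tris/NaCl/DTT/glycerol buffer for 30 min at room temperature, washed, crosslinked with 0.1% formaldehyde and proximity-ligated with BsaI/T4 ligase at 37 °C for 1 h. PCR amplification and Illumina NextSeq500 sequencing came last. Binding signal is each hexamer's read frequency for a factor divided by its frequency for the tag-only sample.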

Another assay has as its target T2, GABPA (Homo sapiens, UniProt Q06546 1-454).
T2 sequence: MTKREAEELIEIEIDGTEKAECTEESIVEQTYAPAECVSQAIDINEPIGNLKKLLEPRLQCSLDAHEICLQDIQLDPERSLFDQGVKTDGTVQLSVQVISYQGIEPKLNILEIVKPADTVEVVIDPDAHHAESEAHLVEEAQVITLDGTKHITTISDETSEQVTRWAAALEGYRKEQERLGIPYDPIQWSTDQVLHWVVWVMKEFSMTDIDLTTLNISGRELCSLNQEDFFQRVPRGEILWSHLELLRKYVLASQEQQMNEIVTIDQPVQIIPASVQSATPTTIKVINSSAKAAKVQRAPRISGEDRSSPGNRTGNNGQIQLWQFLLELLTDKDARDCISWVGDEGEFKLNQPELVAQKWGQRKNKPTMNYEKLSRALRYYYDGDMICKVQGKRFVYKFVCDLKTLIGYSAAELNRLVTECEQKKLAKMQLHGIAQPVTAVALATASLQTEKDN
Summed up:
as §1

In another assay the target is T3, ERG (Homo sapiens, UniProt P11308 1-479).
T3 sequence: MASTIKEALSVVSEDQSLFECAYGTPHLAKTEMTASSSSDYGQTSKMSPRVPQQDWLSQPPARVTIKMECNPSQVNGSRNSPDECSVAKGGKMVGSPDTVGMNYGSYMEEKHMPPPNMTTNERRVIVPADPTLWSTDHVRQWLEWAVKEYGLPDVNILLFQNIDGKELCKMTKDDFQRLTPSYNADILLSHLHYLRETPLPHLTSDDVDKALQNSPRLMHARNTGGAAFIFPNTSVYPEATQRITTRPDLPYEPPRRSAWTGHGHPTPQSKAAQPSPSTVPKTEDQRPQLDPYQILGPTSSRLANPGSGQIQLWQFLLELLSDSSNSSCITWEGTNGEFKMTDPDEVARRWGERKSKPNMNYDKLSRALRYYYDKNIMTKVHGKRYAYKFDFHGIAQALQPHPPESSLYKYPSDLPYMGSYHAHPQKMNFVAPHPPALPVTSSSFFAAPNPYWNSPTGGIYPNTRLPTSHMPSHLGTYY
Summed up:
as §1

The next assay deals with ELF1 (Homo sapiens, UniProt P32519 1-619). Summed up: as §1
Sequence of ELF1 (P32519 whole entry): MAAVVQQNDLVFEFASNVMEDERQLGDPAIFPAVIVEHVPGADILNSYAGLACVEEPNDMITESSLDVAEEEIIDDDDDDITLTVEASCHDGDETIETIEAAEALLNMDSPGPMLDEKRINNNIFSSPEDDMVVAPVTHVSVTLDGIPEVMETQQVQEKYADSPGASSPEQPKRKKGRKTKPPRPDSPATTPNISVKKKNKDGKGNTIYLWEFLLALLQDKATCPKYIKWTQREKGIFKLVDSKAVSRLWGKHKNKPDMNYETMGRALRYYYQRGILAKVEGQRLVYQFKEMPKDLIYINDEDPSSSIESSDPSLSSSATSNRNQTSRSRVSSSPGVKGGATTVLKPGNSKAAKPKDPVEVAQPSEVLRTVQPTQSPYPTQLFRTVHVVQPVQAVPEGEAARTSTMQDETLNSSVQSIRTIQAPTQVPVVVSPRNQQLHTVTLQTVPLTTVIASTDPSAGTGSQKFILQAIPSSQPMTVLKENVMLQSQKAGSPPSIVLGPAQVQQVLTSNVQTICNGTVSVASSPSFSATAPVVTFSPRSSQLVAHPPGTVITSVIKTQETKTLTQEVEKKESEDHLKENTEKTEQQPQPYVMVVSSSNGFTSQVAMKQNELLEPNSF
The next assay concerns the target T4, EHF (Homo sapiens, UniProt Q9NZC4 1-300).
T4 sequence: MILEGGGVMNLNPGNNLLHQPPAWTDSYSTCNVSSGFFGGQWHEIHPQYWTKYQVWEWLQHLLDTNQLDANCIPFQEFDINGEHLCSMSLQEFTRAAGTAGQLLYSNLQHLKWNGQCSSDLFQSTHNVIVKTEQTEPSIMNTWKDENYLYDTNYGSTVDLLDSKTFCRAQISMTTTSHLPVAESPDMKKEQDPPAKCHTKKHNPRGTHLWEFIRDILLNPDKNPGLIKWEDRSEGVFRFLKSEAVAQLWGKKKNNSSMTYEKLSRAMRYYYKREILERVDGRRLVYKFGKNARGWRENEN
The method, boiled down:
as §1

Another assay addresses SPI1 (Homo sapiens, UniProt P17947 1-270). The method, boiled down: as §1
Another assay deals with SPIB (Homo sapiens, UniProt Q01892 1-262). Summed up:
as §1

The target in the next assay is T5, FEV (Homo sapiens, UniProt Q99581 1-238).
T5 sequence: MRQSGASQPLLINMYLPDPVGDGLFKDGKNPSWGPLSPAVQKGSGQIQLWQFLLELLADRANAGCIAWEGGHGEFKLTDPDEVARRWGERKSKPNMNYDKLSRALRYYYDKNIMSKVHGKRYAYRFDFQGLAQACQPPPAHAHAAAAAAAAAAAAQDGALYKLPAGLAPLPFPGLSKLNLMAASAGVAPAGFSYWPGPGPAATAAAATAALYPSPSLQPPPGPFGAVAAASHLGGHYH
Summed up: as §1

A further assay deals with ETV5 (Homo sapiens, UniProt P41161 1-510). Summed up: as §1
Sequence of ETV5 (P41161 whole entry): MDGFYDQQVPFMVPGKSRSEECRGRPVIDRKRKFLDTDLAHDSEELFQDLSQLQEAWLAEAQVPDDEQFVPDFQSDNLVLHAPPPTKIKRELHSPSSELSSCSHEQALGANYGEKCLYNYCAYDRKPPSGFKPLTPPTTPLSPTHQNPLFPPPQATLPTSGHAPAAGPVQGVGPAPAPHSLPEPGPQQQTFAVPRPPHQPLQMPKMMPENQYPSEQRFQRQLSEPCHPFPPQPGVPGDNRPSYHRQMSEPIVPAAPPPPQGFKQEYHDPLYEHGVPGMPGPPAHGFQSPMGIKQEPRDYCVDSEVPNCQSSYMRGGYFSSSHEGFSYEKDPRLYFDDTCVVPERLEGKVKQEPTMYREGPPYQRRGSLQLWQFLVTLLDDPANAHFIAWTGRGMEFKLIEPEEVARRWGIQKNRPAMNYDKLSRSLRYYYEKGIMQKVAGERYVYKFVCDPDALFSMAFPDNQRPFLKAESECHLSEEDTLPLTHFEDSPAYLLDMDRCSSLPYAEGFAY
The target in a further assay is ELF4 (Homo sapiens, UniProt Q99607 1-663). Summed up:
as §1

The next assay has as its target T6, ELK4 (Homo sapiens, UniProt P28324-2 1-405).
T6 sequence: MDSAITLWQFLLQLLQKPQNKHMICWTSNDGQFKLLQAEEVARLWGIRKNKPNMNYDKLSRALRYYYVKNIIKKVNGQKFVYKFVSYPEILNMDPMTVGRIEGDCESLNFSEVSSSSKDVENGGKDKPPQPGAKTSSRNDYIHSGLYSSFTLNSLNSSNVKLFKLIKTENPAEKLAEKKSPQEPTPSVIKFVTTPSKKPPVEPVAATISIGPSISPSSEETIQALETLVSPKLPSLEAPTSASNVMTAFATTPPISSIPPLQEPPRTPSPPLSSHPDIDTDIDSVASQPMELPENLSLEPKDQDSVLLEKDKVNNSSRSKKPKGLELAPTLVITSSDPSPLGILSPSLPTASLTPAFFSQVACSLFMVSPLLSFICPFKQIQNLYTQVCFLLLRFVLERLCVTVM
The method, boiled down:
as §1

The next assay deals with T7, ETV2 (Homo sapiens, UniProt O00321 1-342).
T7 sequence: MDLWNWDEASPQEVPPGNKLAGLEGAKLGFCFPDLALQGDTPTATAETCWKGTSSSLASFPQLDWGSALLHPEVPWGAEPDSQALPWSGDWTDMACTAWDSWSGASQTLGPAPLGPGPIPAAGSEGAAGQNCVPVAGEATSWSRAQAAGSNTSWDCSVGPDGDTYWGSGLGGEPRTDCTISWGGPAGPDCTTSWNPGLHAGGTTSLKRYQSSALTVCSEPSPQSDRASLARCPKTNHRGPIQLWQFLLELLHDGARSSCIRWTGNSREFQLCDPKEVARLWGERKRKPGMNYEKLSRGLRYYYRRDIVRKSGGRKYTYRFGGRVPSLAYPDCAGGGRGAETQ
Summed up: as §1

For another assay, the target named is ETV1 (Homo sapiens, UniProt P50549 1-477). The method, boiled down:
as §1

The target in another assay is T8, ERF (Homo sapiens, UniProt P50548 1-548).
T8 sequence: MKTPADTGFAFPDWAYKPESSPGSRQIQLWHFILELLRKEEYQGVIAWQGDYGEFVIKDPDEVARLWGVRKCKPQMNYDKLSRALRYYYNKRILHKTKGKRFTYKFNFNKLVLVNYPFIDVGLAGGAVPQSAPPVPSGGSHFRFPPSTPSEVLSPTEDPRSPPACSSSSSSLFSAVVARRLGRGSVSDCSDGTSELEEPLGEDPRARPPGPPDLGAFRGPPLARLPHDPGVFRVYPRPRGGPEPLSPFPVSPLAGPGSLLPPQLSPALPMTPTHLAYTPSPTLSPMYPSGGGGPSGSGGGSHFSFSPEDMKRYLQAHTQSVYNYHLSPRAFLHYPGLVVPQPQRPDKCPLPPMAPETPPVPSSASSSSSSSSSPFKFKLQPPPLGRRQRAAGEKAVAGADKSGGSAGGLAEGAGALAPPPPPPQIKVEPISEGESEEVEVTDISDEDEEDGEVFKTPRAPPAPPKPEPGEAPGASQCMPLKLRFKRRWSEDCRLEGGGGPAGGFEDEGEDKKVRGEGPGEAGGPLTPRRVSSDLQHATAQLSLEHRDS
Summed up:
as §1

The target in another assay is T9, ETV3L (Homo sapiens, UniProt Q6ZN32 1-361).
T9 sequence: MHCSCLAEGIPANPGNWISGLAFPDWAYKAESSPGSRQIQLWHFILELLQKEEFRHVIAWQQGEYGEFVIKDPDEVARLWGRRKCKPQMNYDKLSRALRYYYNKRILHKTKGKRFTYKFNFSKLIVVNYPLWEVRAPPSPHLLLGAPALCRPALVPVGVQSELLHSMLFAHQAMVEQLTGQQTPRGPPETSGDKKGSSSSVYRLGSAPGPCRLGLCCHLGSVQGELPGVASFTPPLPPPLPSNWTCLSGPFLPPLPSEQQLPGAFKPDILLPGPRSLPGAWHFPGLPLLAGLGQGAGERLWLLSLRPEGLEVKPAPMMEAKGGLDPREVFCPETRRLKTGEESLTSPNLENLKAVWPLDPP
The method, boiled down: as §1

The target in the next assay is T10, ETS2 (Homo sapiens, UniProt P15036 1-469).
T10 sequence: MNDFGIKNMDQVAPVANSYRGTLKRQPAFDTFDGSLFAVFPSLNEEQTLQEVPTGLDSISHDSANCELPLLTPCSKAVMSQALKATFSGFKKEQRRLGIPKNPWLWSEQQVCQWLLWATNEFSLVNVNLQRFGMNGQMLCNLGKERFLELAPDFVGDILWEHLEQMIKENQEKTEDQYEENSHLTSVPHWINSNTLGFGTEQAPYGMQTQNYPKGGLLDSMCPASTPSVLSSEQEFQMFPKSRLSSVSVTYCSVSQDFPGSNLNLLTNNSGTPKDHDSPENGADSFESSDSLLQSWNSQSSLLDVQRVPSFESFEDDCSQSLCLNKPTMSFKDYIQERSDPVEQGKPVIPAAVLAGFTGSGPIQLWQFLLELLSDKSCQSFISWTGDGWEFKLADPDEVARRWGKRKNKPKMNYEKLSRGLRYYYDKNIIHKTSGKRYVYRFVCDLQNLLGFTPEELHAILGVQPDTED
Summed up:
as §1

The next assay deals with T11, SPDEF (Homo sapiens, UniProt O95238 1-335).
T11 sequence: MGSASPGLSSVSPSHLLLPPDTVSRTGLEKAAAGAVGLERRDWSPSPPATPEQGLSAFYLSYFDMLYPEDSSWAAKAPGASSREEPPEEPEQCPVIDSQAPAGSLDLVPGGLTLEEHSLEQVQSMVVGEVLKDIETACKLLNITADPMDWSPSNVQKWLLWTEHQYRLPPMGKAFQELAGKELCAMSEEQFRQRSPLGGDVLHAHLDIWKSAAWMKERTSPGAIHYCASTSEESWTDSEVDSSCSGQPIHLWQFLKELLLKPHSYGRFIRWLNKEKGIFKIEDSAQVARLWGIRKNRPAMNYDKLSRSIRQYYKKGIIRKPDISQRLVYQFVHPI
Summed up: as §1

Another assay deals with T12, ETV7 (Homo sapiens, UniProt Q9Y603 1-341).
T12 sequence: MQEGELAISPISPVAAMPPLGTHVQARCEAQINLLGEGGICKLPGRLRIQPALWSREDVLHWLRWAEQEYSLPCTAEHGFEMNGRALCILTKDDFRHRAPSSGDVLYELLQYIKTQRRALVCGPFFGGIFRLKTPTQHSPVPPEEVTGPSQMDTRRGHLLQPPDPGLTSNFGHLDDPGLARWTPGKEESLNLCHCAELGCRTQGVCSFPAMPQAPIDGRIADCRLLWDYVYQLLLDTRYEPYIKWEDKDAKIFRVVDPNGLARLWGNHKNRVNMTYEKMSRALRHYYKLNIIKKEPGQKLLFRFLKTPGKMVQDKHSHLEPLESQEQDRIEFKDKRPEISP
Summed up:
as §1

In a further assay the target is T13, ETV3 (Homo sapiens, UniProt P41162-2 1-143).
T13 sequence: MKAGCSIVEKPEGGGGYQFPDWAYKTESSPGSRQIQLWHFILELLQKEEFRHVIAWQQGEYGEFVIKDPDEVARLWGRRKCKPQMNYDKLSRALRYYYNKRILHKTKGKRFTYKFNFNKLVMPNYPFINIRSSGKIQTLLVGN
The method, boiled down:
as §1

For another assay, the target named is ETV6 (Homo sapiens, UniProt P41212 1-452). Summed up:
as §1

Drawing on PMC7862700, “An all-to-all approach to the identification of sequence-specific readers for epigenetic DNA modifications on cytosine”, this text covers binding signal for one sequence.

Sequence of SPIB (Q01892 whole entry): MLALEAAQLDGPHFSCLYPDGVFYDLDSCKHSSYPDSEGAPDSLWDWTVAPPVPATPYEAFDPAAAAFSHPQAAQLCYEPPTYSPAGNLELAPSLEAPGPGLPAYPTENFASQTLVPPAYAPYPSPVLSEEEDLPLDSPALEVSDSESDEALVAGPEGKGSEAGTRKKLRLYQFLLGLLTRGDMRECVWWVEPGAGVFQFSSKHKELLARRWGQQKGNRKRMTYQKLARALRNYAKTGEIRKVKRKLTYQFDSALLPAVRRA
Sequence of ETV1 (P50549 whole entry): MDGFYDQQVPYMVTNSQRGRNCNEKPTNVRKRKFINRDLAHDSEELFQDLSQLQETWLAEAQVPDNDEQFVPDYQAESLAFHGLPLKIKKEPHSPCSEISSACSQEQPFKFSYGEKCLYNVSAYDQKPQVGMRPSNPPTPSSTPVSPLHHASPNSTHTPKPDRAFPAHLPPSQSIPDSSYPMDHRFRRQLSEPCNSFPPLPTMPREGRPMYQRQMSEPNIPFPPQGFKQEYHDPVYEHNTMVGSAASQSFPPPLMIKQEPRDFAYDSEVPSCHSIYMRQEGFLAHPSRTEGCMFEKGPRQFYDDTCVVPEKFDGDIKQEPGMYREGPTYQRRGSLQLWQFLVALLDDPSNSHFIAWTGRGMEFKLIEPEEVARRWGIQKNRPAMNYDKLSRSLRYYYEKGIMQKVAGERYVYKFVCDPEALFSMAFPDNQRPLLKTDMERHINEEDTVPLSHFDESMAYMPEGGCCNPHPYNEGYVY
Sequence of ETV6 (P41212 whole entry): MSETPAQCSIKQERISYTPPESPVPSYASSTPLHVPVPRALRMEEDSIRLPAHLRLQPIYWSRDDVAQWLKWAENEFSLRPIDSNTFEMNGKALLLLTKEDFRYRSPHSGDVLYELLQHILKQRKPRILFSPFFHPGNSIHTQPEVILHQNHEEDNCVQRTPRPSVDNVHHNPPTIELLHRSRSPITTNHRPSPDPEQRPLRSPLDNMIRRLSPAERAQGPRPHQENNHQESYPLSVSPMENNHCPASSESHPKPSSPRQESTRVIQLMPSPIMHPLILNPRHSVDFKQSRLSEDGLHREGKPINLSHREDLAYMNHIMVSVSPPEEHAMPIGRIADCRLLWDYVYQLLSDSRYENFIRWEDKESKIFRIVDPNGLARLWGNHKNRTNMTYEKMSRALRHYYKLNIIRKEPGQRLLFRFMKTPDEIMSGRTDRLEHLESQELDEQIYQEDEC
Sequence of ELF4 (Q99607 whole entry): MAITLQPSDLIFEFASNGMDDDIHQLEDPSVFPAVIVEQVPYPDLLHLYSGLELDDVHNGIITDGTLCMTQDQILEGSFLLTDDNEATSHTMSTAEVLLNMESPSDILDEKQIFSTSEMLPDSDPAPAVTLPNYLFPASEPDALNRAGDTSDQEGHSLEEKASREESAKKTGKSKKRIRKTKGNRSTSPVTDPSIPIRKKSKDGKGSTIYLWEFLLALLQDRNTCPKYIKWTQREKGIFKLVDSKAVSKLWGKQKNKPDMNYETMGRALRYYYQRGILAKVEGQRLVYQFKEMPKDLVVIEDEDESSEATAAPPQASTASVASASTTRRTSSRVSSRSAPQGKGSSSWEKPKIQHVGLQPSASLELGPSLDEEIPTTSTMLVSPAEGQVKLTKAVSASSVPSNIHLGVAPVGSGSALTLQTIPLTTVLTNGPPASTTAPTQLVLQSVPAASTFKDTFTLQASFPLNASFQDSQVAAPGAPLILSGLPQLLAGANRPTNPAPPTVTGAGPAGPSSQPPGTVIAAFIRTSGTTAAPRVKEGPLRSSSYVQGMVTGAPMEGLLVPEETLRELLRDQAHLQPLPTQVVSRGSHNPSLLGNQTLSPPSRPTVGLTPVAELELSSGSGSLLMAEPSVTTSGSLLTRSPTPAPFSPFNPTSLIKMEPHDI

For CATGAC, the binding signal was 1.18 fold enrichment (6-mer frequency, TF over GST control) with ELK1; 1.34 fold enrichment (6-mer frequency, TF over GST control) with GABPA; 1.14 fold enrichment (6-mer frequency, TF over GST control) with ERG; 1.18 fold enrichment (6-mer frequency, TF over GST control) in the assay with ELF1; 1.25 fold enrichment (6-mer frequency, TF over GST control) with EHF; 1.28 fold enrichment (6-mer frequency, TF over GST control) with SPI1. In addition, the binding signal was 1.16 fold enrichment (6-mer frequency, TF over GST control) with SPIB; 1.17 fold enrichment (6-mer frequency, TF over GST control) with FEV; 1.24 fold enrichment (6-mer frequency, TF over GST control) in the assay with ETV5; 1.28 fold enrichment (6-mer frequency, TF over GST control) with ELF4; 1.09 fold enrichment (6-mer frequency, TF over GST control) with ELK4; 1.3 fold enrichment (6-mer frequency, TF over GST control) with ETV2. The binding signal in the assay with ETV1 was 1.13 fold enrichment (6-mer frequency, TF over GST control); with ERF, 1.18 fold enrichment (6-mer frequency, TF over GST control); with ETV3L, 1.13 fold enrichment (6-mer frequency, TF over GST control); with ETS2, 1.2 fold enrichment (6-mer frequency, TF over GST control); in the assay with SPDEF, 1.2 fold enrichment (6-mer frequency, TF over GST control); in the assay with ETV7 it was 1.11 fold enrichment (6-mer frequency, TF over GST control). Moreover, the binding signal in the assay with ETV3 is 1.13 fold enrichment (6-mer frequency, TF over GST control); in the assay with ETV6 it was 1.18 fold enrichment (6-mer frequency, TF over GST control).
